In ChEMBL document CHEMBL4513135, “CO-ADD screening of IQOG CSIS (Spain) compounds”:
“And” between values parts separate entries of the source, which are not always exact repeats. Equal values may be shown once. Results with a measured potency or affinity are listed apart.

Experiments:
Staphylococcus aureus = conditions: Concentration 32 ug.mL-1, ASSAY_TEST Inhibition of Bacterial Growth, detection method Absorption (OD600), MEDIA CAMHB, plate type 384well, NBS, CORNING #3640, time 18 hr
Escherichia coli = conditions: Concentration 32 ug.mL-1, ASSAY_TEST Inhibition of Bacterial Growth, detection method Absorption (OD600), MEDIA CAMHB, plate type 384well, NBS, CORNING #3640, time 18 hr

Compound	Inhibition (Staphylococcus aureus) [%]	Inhibition (Escherichia coli) [%]	Inhibition (Staphylococcus aureus; 32 ug/mL)	Inhibition (Escherichia coli; 32 ug/mL)
O=C(COc1ccc2ccccc2c1)NNCc1c[nH]c2ccccc12	3.31	7.68	–	–
CCOC(=O)C1=C(C)OC(N)=C(C#N)C1c1ccco1 (configuration not stated)	7.79	-14.37	–	–
COc1cccc(C2C(C#N)=C(N)Oc3[nH]nc(C)c32)c1 (configuration not stated)	6.27	6.61	–	–
CCOC(=O)C1=C(C)OC(N)=C(C#N)C1c1ccc(OC)cc1 (configuration not stated)	9.52	-2.05	–	–
O=C1OC(c2ccccc2)=NC12CC2c1ccc([N+](=O)[O-])cc1 (configuration not stated)	9.12	5.57	–	–
CCOC(=O)/C(C#N)=C\c1ccc(C)cc1	28.15	15.07	–	–
O=C(NNCCc1ccccc1)c1cc2ccccc2[nH]1	-6.37	-5.83	–	–
CCOC(=O)C1=C(C)OC(N)=C(C#N)C1c1ccc([N+](=O)[O-])cc1 (configuration not stated)	16.31	-9.87	–	–
N#CCC(=C(C#N)C#N)c1ccccc1	11.65	4.41	–	–
N#Cc1cc(C#N)c(NCCO)nc1N	40.77	-7.55	–	–
N#CC1=C(N)Oc2ccc3ccccc3c2C1c1ccccc1 (configuration not stated)	40.09	-6.38	–	–
CCOC(=O)C1=C(C)NC(N)=C(C#N)C1c1ccc([N+](=O)[O-])cc1 (configuration not stated)	22.51	-7.02	–	–
CCOC(=O)C1=C(C)OC(N)=C(C#N)C1c1cccs1 (configuration not stated)	8.64	-14.26	–	–
CCOc1nc2nc(C)c(C=C3CCN(Cc4ccccc4)CC3)cc2c(-c2ccccc2)c1C#N	33.88	-8.83	–	–
Cl.N#Cc1c(Cl)nc(N)nc1NCCO	-0.92	-1.11	–	–
CCOC(=O)C1=C(C)Nc2nc3c(c(N)c2C1c1cccc(OC)c1)CCCC3 (configuration not stated)	17.18	-19.26	–	–
Cn1c(C(=O)NCc2ccccc2)cc2cc(OCCCC3CCN(Cc4ccccc4)CC3)ccc21	21.45	-9.22	–	–
COc1nc(N)c(C#N)cc1C#N	18.25	-3.66	–	–
C=C1CN(C)c2c(C#N)c(-c3ccccc3)c(C#N)c(=O)n21	8.64	-1.97	–	–
CC(=O)NCCc1ccccc1	12.71	11.94	–	–
COc1cccc(C=C2N=C(c3ccccc3)OC2=O)c1OC(C)=O	5.66	4.51	–	–
Cc1ccc(-c2c(C#N)c(N)nc3c2S(=O)(=O)OC3(C)C)cc1	9.98	6.38	–	–

Compound	Inhibition (Staphylococcus aureus) [%]	Inhibition (Escherichia coli) [%]	Inhibition (Staphylococcus aureus; 32 ug/mL)	Inhibition (Escherichia coli; 32 ug/mL)
COC1(N)Oc2ccc3ccccc3c2C(c2ccccc2)C1(Br)C#N (configuration not stated)	16.73	20.49	–	–
CCOC(=O)C1=C(C)OC(N)=C(C#N)C1c1ccccc1 (configuration not stated)	25.42	-7.58	–	–
COC(=O)C(=Cc1ccc(OC)cc1)NC(C)=O	16.29	8.29	–	–
O=C1C=C(Nc2ccccc2)C(=O)N1c1ccccc1	3.04	4.55	–	–
Cl.Nc1c2c(nc3c1C(c1ccccc1)c1ccc4ccccc4c1O3)CCCC2 (configuration not stated)	23.84	6.79	–	–
N#Cc1cc(C#N)c(N2CCCC2)nc1N	51.19	-9.12	–	–
N#CC1=C(N)Oc2ccc3ccccc3c2C1	5.91	-5.32	–	–
O=C1SC(SCc2ccccc2)=NC1=Cc1cccc(OCc2ccccc2)c1	-1.09	7.89	–	–
CSC1=NC2(CC2c2ccccc2)C(=O)N1 (configuration not stated)	10.34	2.43	–	–
Cn1ccnc1C1C2=C(CC(C)(C)CC2=O)Oc2nc3c(c(N)c21)CCCC3 (configuration not stated)	8.97	-15.11	–	–
N#Cc1cc(C#N)c(NCCC2CCN(Cc3ccccc3)CC2)nc1N	49.11	-25.69	–	–
CC(C)(C)OC(=O)Nc1ncccc1Br	38.27	-5.45	–	–
c1ccc(Cn2ccc3ccccc32)cc1	7.36	11.73	–	–
N#Cc1c(N)nc(N2CCC(Cc3ccccc3)CC2)c(C#N)c1-c1ccccc1	8.01	-15.68	–	–
N#C/C(=C\c1ccccc1Cl)C(=O)c1ccccc1	33.12	20.31	–	–
CC#CCN(Cc1ccccc1)c1nc(N)c(C#N)cc1C#N	14.89	-4.77	–	–
CCOc1nc(N)c(C#N)cc1C#N	33.34	-14.2	–	–
O[C@H]1CC[C@H](NCc2ccccc2)CC1	21.55	-7.34	–	–
N#Cc1cc(C#N)c(NC2CCN(Cc3ccccc3)CC2)nc1N	–	–	23.9% and 14.84%	-6.37% and -14.46%
CN(C)c1nc(N)c(C#N)cc1C#N.Cl	–	–	-10.37% and 5.36%	-3.96% and -19.68%
N#CC1=C(N)NC(=O)CC1c1ccccc1 (configuration not stated)	34.44	4.14	–	–
Cl.ClCCCCN1CCCCC1	1.62	-1.96	–	–

Compound	Inhibition (Staphylococcus aureus) [%]	Inhibition (Escherichia coli) [%]	Inhibition (Staphylococcus aureus; 32 ug/mL)	Inhibition (Escherichia coli; 32 ug/mL)
COc1ccccc1C1C(C#N)=C(N)Oc2ccc3ccccc3c21 (configuration not stated)	38.4	-7.08	–	–
O=C(Cc1cccc2ccccc12)N/N=C/c1c[nH]c2ccccc12	12.36	15.45	–	–
Cn1cc(/C=C2\NC(=S)NC2=O)c2ccccc21	2.93	3.35	–	–
Cl.Nc1c2c(nc3c1C(c1c(Cl)cccc1Cl)c1ccc4ccccc4c1O3)CCCC2 (configuration not stated)	-3.18	-2.79	–	–
COc1ccc2c(c1)cc(C(=O)O)n2C	20.8	-7.03	–	–
O=C1NC(=O)C(=Cc2ccccc2)N1	16.19	11.12	–	–
Cn1c(CO)cc2cc(OCCCC3CCN(Cc4ccccc4)CC3)ccc21	7.02	-17.9	–	–
COc1ccc(C2c3c(ccc4ccccc34)OC(=NBr)C2(Br)C#N)cc1OC (configuration not stated)	13.88	-20.35	–	–
COc1ccc(C2C(C#N)=C(Cl)Oc3c2ccc2ccccc32)cc1OC (configuration not stated)	-3.84	-30	–	–
C#CCN(C)c1nc(OC)c(C#N)cc1C#N	10.54	-19.1	–	–
CNN=C1N=C(SCc2ccccc2)SC1=O	8.05	4.4	–	–
COc1ccc(C2c3c(nc4c(c3N)CCCC4)Oc3ccc4ccccc4c32)cc1 (configuration not stated)	18.52	4.53	–	–
CC1=C(C(=O)N2[C@@H]3C[C@H]4CCC3(CS2(=O)=O)C4(C)C)C(c2ccccc2)C(C#N)=C(N)O1 (some centres not stated)	-1.02	15	–	–
CC1=C(CO)C(c2ccc(C#N)cc2)C(C#N)=C(N)O1 (configuration not stated)	9.52	17.18	–	–
CCC(CC)NNC(=O)c1cc2ccccc2n1C	11.92	13.68	–	–
Cc1cnc2ccc(Cl)cn12	9.7	8.76	–	–
Cc1ccc(C=C2N=C(c3ccccc3)OC2=O)cc1	7.55	3.61	–	–
N#Cc1cccnc1N	27.07	-3.89	–	–
C#CCN(C)c1nc(Cl)c(C#N)c(-c2ccccc2)c1C#N	13.59	-10.42	–	–
COc1cc(C2c3ccc4ccccc4c3Oc3nc4c(c(N)c32)CCCC4)ccc1O.Cl (configuration not stated)	-4.49	-1.18	–	–
Cn1cc(C(=O)NN)c2ccccc21	4.01	20.35	–	–
Cn1c(C(=O)O)cc2cc(OCCCC3CCN(Cc4ccccc4)CC3)ccc21	27.49	-8.76	–	–

Compound	Inhibition (Staphylococcus aureus) [%]	Inhibition (Escherichia coli) [%]	Inhibition (Staphylococcus aureus; 32 ug/mL)	Inhibition (Escherichia coli; 32 ug/mL)
C#CCNc1nc(NCCC2CCN(Cc3ccccc3)CC2)c(C#N)cc1C#N	-4.51	-8.4	–	–
CCOC(=O)c1c(C)nc(NC2CCN(Cc3ccccc3)CC2)c(C#N)c1-c1ccccc1	43.62	-5.95	–	–
CCOc1nc(N)c(C#N)c(-c2ccccc2)c1C#N	44.16	-9.76	–	–
COc1ccc(C2c3ccc4ccccc4c3OC(=NBr)C2(Br)C#N)cc1 (configuration not stated)	25.41	-8.93	–	–
C#CCN(C)Cc1cc2cc(OCCCC3CCN(Cc4ccc(C#N)cc4)CC3)ccc2n1C	8.98	-18.18	–	–
CCOC(=O)C1=C(C)OC(N)=C(C#N)C1c1cccnc1 (configuration not stated)	-6.34	-11.43	–	–
N#Cc1c(N)nc(O)c(C#N)c1-c1ccccc1	4.47	-25.59	–	–
COc1nc2ccccc2cc1C=O	17.37	18.39	–	–
CC(C)CC(C)NNC(=O)c1cc2ccccc2[nH]1 (configuration not stated)	-8.06	-7.16	–	–
C#CCN(C)c1nc(NCCC2CCN(Cc3ccccc3)CC2)c(C#N)cc1C#N.Cl	16.92	-3.04	–	–
CC1CN(C)c2c(C#N)c(-c3ccccc3)c(C#N)c(=N)n21 (configuration not stated)	26.27	-6.63	–	–
N#Cc1cccnc1Cl	22.89	-20.17	–	–
Clc1ccc(-c2cn3ccccc3n2)cc1	13.75	15.37	–	–
CNC(=O)c1cc2cc(OCc3ccccc3)ccc2n1C	23.23	-13.67	–	–
CCCC(C)NNC(=O)c1cc2ccccc2[nH]1 (configuration not stated)	2.06	3.83	–	–
COc1ccccc1C1c2c(ccc3ccccc23)OC(=N)C1(Br)C#N (configuration not stated)	32.97	-9.16	–	–
COc1cc(Br)c(C=O)cc1OC	28.77	5	–	–
COC1=C(C#N)CC(C)C(=O)N1 (configuration not stated)	16.96	-13.94	–	–
CCC(Cc1ccccc1)NNC(=O)c1cc2ccccc2[nH]1 (configuration not stated)	-3.17	-1.51	–	–
CCOC(=O)c1c(C)nc2nc3c(c(N)c2c1-c1ccc(OC)cc1)CCCCCC3	3.19	-20.4	–	–
